Reference: PMC6919601, “Identification of Plasmodium dipeptidyl aminopeptidase allosteric inhibitors by high throughput screening” (PLoS ONE, 2019)
Hit rate of the full screen: of about 110,000 compounds, about 230 (0.21%) showed an effect of 50% or more. The entries come from a sample that favours strong results as a whole.

These molecules were tested against DPAP1 (Plasmodium falciparum, UniProt Q8IIJ9) (assay: primary screen, percent inhibition; read by cleavage of a fluorogenic dipeptide substrate; higher = more effect of the substance).
Set-up: species or system P. falciparum D10 trophozoite lysates; single well
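Note: 30 min substrate incubation versus DMSO and 10 µM JCP410 controls.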

Sequence of DPAP1 (Q8IIJ9 whole entry, looked up): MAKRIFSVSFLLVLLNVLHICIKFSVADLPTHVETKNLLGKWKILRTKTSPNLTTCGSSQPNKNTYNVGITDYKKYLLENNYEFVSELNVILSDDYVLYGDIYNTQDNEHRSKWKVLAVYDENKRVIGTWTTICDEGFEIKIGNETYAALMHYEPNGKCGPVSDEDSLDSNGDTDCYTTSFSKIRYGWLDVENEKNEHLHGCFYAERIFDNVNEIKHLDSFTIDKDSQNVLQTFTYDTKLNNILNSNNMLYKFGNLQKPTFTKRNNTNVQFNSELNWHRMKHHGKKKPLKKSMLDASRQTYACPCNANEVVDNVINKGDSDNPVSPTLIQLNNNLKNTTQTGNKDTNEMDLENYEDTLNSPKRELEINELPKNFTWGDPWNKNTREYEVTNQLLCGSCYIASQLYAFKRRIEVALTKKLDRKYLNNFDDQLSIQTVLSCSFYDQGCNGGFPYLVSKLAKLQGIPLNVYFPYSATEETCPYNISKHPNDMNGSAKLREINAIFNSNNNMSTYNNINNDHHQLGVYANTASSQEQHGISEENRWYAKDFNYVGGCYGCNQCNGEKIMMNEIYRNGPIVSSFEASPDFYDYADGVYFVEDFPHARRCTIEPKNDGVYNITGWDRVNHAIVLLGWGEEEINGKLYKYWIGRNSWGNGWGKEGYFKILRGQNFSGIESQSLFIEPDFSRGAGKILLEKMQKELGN

Compound	% Inhibition @ 10 uM
N#CC1=C2SCN(Cc3ccco3)CN2C(=O)CC1c1cccc2ccccc12 (stereo not drawn)	45.5%
N#CC1=C2SCN(Cc3ccco3)CN2C(=O)CC1c1cccc(OCc2ccccc2)c1 (stereo not drawn)	66.7%
Cc1cc(C)c2nc(N3CCCC(C(=O)N4CCCCCC4)C3)sc2c1 (stereo not drawn)	1.8%
COc1ccc2nc(C)n3c4ccccc4c(NC(C)=O)c3c2c1	2.4%
CN(C)c1ccc(/C=C(\C#N)c2nc(-c3ccc(-c4ccccc4)cc3)cs2)cc1	5.77%
COCCN1C(=O)/C(=C/c2cccc(C)c2)S/C1=N\c1ccccc1	64.4%
O=C(C1CCCC1)N1CCN(C(c2ccccc2)c2ccccc2)CC1	0.795%
COc1ccccc1CNC(=O)c1c2c(nn1C)-c1ccccc1SC2	8.62%
COc1ccc(C(=O)Sc2nc(C)cc(C)n2)cc1	54.6%
CCCCn1c2ccc(C)cc2c2nnc(S)nc21	61%
Cc1nn(C)cc1CN(C)C(=O)c1cc2nc(-c3ccccc3)cc(C(F)(F)F)n2n1	4.59%
Cc1cc(C)c2c(n1)SCC(=O)N2CC(=O)NCc1cccc(Cl)c1	-6.01%
C1CCN(CCCNC2C3CC4CC(C3)CC2C4)C1 (stereo not drawn)	-0.192%
COc1ccc2nc3sc(C(=O)NCCN4CCOCC4)cc3cc2c1	3.07%
N#Cc1c(S)nc2c(c1/C=C/c1ccccc1)CCC2	17.3%
C/N=C1/S/C(=C\c2ccc(N3Cc4ccccc4C3)cc2)C(=O)N1C	-5.19%
NS(=O)(=O)c1ccc(NC(=O)c2cccs2)cc1	7.24%
Cc1nc2c(c(C)c1CCC(=O)N1CCC(C)CC1)c(=O)n(C)c(=O)n2C	-3.1%
Cc1nc(NC(=O)c2ccccc2Cl)ccc1Br	-2.67%
O=C1C(Nc2cccc(O)c2)=C(N2CCCCC2)C(=O)c2ccccc21	0.162%
Cc1nnc2c(NCc3ccc4c(c3)OCO4)nc3ccc(C(=O)c4ccccc4)cc3n12	79.7%
Nc1nc(S)nc2sc3c(c12)CCN(Cc1ccccc1)C3	54.1%
CCOc1ccc(/C=C(\NC(=O)c2ccc(C)cc2)C(=O)Nc2cccc(O)c2)cc1	4.67%
CNC(=S)N(CCc1c(C)[nH]c2ccc(Cl)cc12)Cc1ccccn1	-4.14%
Cc1cc(C)c(S(=O)(=O)N2CCN(c3ccc(F)cc3)CC2)c(C)c1	-6.86%

Compound	% Inhibition @ 10 uM
COc1ccc(S(=O)(=O)N2CCSC2c2ccccc2Cl)cc1 (stereo not drawn)	68.6%
Cc1sc2[nH]c(=S)n(-c3ccc(Cl)cc3)c(=O)c2c1C	51.2%
COc1ccc(CN2CSC3=C(C#N)C(c4ccc(C)cc4)CC(=O)N3C2)cc1 (stereo not drawn)	43.8%
CN1CCN(C(=O)c2ccc(Cn3c(SCc4ccccc4F)nc4ccncc43)cc2)CC1	-1.92%
Cc1cc(C(=O)NCCc2ccccc2)c2c(C)nn(-c3ccccc3)c2n1	-6.46%
CN(CC(=O)NCc1cccs1)S(=O)(=O)c1ccc2[nH]c(-c3ccccc3)nc2c1	3.88%
CS(=O)(=O)c1sc2nc(-c3cccs3)cc(-c3ccccc3)c2c1N	64.2%
CN(C)CC1CSCCC1(O)c1ccccc1 (stereo not drawn)	85.1%
Cc1ccc2oc(=O)c3cc(C(=O)Nc4cc(C)on4)sc3c2c1	-0.646%
CCn1cc2c(n1)-c1c(oc(C(=O)NCc3cccc(Br)c3)c1C)CC2	13.8%
CCCCN(CC)C(=O)c1cc2cc3cc(OC)ccc3nc2s1	-1.55%
COc1ccc(S(=O)(=O)N2CCSC2c2ccc(C)cc2)cc1 (stereo not drawn)	-3.45%
Cc1ccc(S(=O)(=O)Nc2nnc(C)s2)cc1	-1.77%
CCCNC(=O)Cn1nc(C)n2c(cc3cc(OC)ccc32)c1=O	4.84%
Cc1ccc(/C=C(\C#N)C(N)=S)o1	79.5%
COc1cccc(C2CC(=O)N3CN(C4CCCCC4)CSC3=C2C#N)c1OC (stereo not drawn)	21.8%
Cc1cc(C(F)(F)F)c(C#N)c(SCc2ccccc2)n1	2.23%
Cc1cccc(NC(=O)C2CC3CCC2C3)n1 (stereo not drawn)	-2.66%
CCSc1c(S)cnn(-c2ccccc2)c1=O	1.7%
CSc1nc(C)cc(C(F)(F)F)c1C#N	4.97%
COc1cc(C2C(C#N)=C(N)OC3=C2C(=O)CCC3)ccc1OCC(=O)Nc1ccc(C)cc1C (stereo not drawn)	0.851%
CCCCN(C)C(=O)CCNC(=O)Cn1ccc2ccccc2c1=O	7.85%
CC(=O)c1ccc(NC(=O)C(C)Oc2ccccc2C)cc1 (stereo not drawn)	-5.92%
c1ccc(Cc2c[nH]c3ccccc23)cc1	0.736%
CC(=O)c1sc2nc(-c3cccs3)cc(-c3cccs3)c2c1N	7.74%

Compound	% Inhibition @ 10 uM
COc1cc(C)c2c(=O)c(Oc3ccccc3)c(C(F)(F)F)oc2c1	-5.69%
COc1ccc(OC)c(C2CC(=O)N3CN(C4CCCCC4)CSC3=C2C#N)c1 (stereo not drawn)	9.77%
CC(C)CCn1nnc2sc3c(c2c1=O)CCC(C)C3 (stereo not drawn)	-6.78%
O=C(c1ccccn1)c1conc1C(=O)c1cccs1	1.82%
CCCCCCc1cc2cc(C(=O)O)c(=O)oc2cc1O	4.08%
Cc1ccc(-c2cc(C(F)F)n3ncc(C(=O)n4c(C)nc5ccccc54)c3n2)cc1	50%
CCOC(=O)/C=C(\C)N1N=C2c3cc(OC)ccc3CCC2C1c1ccc(OC)cc1 (stereo not drawn)	-4.49%
CCCn1c(=N)c(S(=O)(=O)c2ccc(C)cc2)cc2c(=O)n3ccccc3nc21	3.99%
CCOC(=O)/C=C(\C)N1N=C2c3cc(OC)ccc3CCC2C1c1ccc(F)cc1 (stereo not drawn)	6.33%
CCCCNC(=O)C(CC)n1nc(C)c2sc3ccccc3c2c1=O (stereo not drawn)	-2.61%
Cc1nc(C(=O)N[C@@H](CC(C)C)C(=O)NCC#N)nn1-c1ccc(Cl)cc1Cl	5.76%
CCOc1cc(C2CC(=O)N3CN(Cc4ccccc4)CSC3=C2C#N)ccc1O (stereo not drawn)	19.8%
O=C1NC(=O)/C(=C/c2ccc(-c3ccc(O)c(C(=O)O)c3)o2)S1	64.8%
CCOc1ccc(-c2cc(C)n3nc(C(=O)NCc4ccco4)cc3n2)cc1	0.221%
N#CCCN1CCN(C2=NC(=O)/C(=C\c3ccc(-c4ccc(Cl)cc4)o3)S2)CC1	-2.8%
CSCCCN(C)CCc1ccccn1	-7.56%
CN1CCN(C(=O)Cn2nc(-c3ccc(Cl)cc3)c3ccccc3c2=O)CC1	2.95%
CCOc1ccc(C2CC(=O)N3CN(C(C)c4ccccc4)CSC3=C2C#N)cc1 (stereo not drawn)	53.1%
COc1ccccc1C(=O)Nc1cccc(F)c1	-5.29%
Cc1nc2ccc(Cl)cc2c2c(N)c3ccccc3n12	66%
Cc1nn2c3ccccc3nc2c2ccccc12	5.3%
Cc1nnc2c(NCc3ccco3)nc3ccc(C(=O)c4ccccc4)cc3n12	-6.09%
COc1ccc(/C(O)=C/C=N/c2ccc3c(c2)OCO3)cc1	-4.12%
Cc1ccc(S(=O)(=O)c2cc3c(=O)n4ccccc4nc3n(CCO)c2=N)cc1	-4.59%
c1ccc2c(Cc3c[nH]c4ccccc34)c[nH]c2c1	-0.0372%

Compound	% Inhibition @ 10 uM
CCOc1ccc(-c2nn3c(-c4cc(OC)c(OC)c(OC)c4)nnc3s2)cc1	56.2%
NC(=O)/C=C/C(=O)Nc1ccccc1	-3.13%
O=C1NC(=O)/C(=C\c2ccc(-c3ccc(Cl)cc3)o2)S1	6.08%
CN1CCN(C(=O)Cn2ncc3c4ccccc4n(C)c3c2=O)CC1	1.41%
CCOC(=O)c1cnn2c(C(F)(F)F)cc(C)nc12	-3.53%
CCCOc1ccc(C2C3=C(O)CC(C)(C)CC3=NC(C)=C2C(=O)Nc2ccccc2OC)cc1 (stereo not drawn)	-0.864%
CC1C(C#N)=C(N)SC(N)=C1C#N	67.5%
OC1(c2ccc(Cl)cc2)CCN(Cc2ccc(F)c(F)c2)CC1	-7.42%
CCOC(=O)c1c(-c2ccc(F)cc2)csc1NC(=O)c1c(-c2ccccc2)noc1C	0.64%
COc1ccc2cc3cc(C(=O)NCCCN4CCN(C)CC4)sc3nc2c1	1.22%
COc1ccc2cc3cc(C(=O)N(C)Cc4ccccc4)sc3nc2c1	0.402%
O=C(Nc1cccnc1)c1cc2n(n1)C(C(F)(F)F)CC(c1ccc(Br)cc1)N2 (stereo not drawn)	2.99%
O=C1C2C=COC2C2c3ccccc3CCC2N1Cc1ccccc1 (stereo not drawn)	0.727%
c1ccc(C2CCC(NCc3ccncc3)CC2)cc1 (stereo not drawn)	97.8%
Cc1cc(-c2ccc(C)c(S(=O)(=O)N3CCN(CCOc4ccc(Cl)cc4)CC3)c2)on1	-5.87%
c1ccc(CC2CCN(Cc3ccco3)CC2)cc1	-2.56%
N#Cc1c(-c2ccc(F)cc2)cc(C2CC2)nc1S	4.63%
Cc1c(CNC2CCCc3ccccc32)c(C(=O)O)c(C)n1Cc1ccc(F)cc1 (stereo not drawn)	-5.49%
O=C(NCC1(c2ccccc2)CCCC1)c1noc2c1COc1ccccc1-2	47.2%
Cc1nc(SCC(=O)O)c(C#N)c(C)c1C	72.9%
Cn1nc(C(=O)NCc2ccco2)c2c1-c1ccccc1SC2	30.8%
Cc1cc(N(C)C)c(=O)n(-c2ccccc2)n1	5.74%
CCOc1ccc(C2CC(=O)N3CN(C)CSC3=C2C#N)cc1OC (stereo not drawn)	47.5%
C=CCSc1nnc(NC(=O)Cc2coc3ccc(C)cc23)s1	1%
